# Measurements taken from PubChem BioAssay AID1529 (NMMLSC, 2009).
# The whole screen tested about 290,000 compounds, of which about 4,200 (1.4%) were called active. Only a selection was taken, and actives are over-represented in it overall. Values without a mark were called inactive.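 Rule for the calls: active = binding response more than 3 SD above or below the average of its plate-row segment, actives on both sides; inconclusive = wells at one plate position flagged as instrument error; inactive = the rest.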
# Molecular target: Mitogen-activated protein kinase kinase kinase 3 (Homo sapiens) (UniProt Q99759)
# Assay: compounds raising or lowering MEK5 association with MEKK3 PB1 – biochemical, wildtype MEKK3, multiplex bead flow cytometry, Alexa488-MEK5, primary screen (AID 1529);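 note: Alexa488 bead fluorescence after subtracting the streptavidin-only scavenger bead signal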
# Conditions: bead-based flow cytometry, Alexa488-MEK5 binding to MEKK3; at 10 µM; actives lie on both sides; 0 = blocked by unlabeled MEK5, 100 = vehicle
# Sequence of Mitogen-activated protein kinase kinase kinase 3 (Homo sapiens) (Q99759 whole entry, looked up): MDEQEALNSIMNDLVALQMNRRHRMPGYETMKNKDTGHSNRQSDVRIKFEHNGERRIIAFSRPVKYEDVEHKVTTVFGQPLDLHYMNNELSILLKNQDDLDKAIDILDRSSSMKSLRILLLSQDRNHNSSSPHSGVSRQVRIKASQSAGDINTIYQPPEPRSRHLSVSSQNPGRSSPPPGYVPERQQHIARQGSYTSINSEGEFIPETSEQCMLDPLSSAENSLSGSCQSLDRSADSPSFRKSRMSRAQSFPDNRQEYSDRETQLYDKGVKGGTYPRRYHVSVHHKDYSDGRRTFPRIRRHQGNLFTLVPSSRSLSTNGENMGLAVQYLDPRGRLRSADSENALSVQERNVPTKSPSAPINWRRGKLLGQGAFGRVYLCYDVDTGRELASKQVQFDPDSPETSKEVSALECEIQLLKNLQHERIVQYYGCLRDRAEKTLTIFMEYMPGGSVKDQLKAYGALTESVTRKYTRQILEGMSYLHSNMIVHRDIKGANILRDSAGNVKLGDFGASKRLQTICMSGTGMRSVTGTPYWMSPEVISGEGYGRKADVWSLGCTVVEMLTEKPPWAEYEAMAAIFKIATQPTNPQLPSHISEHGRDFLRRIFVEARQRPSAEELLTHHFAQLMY
row,SMILES,binding response (% of control)
1,CCOc1ccc(NC(=O)Nc2cc(C)on2)cc1,102%
2,O=C(OCc1cc2ccccc2[nH]c1=O)c1cccnc1,109%
3,CCOC(=O)CCc1c(C)c(C#N)c2[nH]c3ccccc3n2c1=O,109%
4,CCn1c(=O)c2cc(C(=O)Nc3cccc(C(C)=O)c3)sc2c2ccccc21,106%
5,Cn1ccnc1-c1nnn(-c2ccc(F)cc2)n1,95%
6,CCOc1ccc(NC(=O)C2CCN(C(=O)N3CCOc4ccccc43)CC2)cc1,103%
7,COc1ccc(NCCc2ccccn2)cc1,108%
8,COc1cc(NC(=O)C2CCN(c3cnccn3)CC2)cc(OC)c1,102%
9,O=C(CNC(=O)c1ccc(Br)o1)NCC1CCCO1 (stereo not drawn),102%
10,CN(CCC1CCOCC1)Cc1cn[nH]c1-c1ccc(-c2ccccc2)cc1,109%
11,COc1ccccc1/C=C1\SC(=O)N(CCC(=O)N(C)C2CCS(=O)(=O)C2)C1=O (stereo not drawn),98%
12,CSCCC(Nc1ccc(S(=O)(=O)N2CCOCC2)cc1[N+](=O)[O-])C(=O)OCC(=O)N(C(C)C)C(C)C (stereo not drawn),98%
13,CC1CN(CC(=O)NC(C)c2ccccc2)CC(C)O1 (stereo not drawn),101%
14,COc1ccc(N(CC(=O)NC(C)(C)C)C(=O)c2ccco2)cc1,98%
15,Cc1ccc(S(=O)(=O)N[C@@H](Cc2ccccc2)C(=O)N2CCC(C(=O)N[C@H](C(=O)O)C(C)O)CC2)cc1 (stereo partly drawn),107%
16,Cc1ccc(NC(=O)C2CCN(S(=O)(=O)c3ccc4c(c3)NC(=O)CO4)CC2)cc1C,106%
17,CN(CCNC(=O)c1cc2c(-c3ccccc3F)nn(C)c2s1)C1CCCCC1,108%
18,COCCNC(=O)CCCn1c(=O)c2ccccc2n(Cc2cccc([N+](=O)[O-])c2)c1=O,101%
19,O=C(O)c1ccc2c(=O)n3c(nc2c1)/C(=C/c1ccc(OC(F)F)cc1OC(F)F)CC3,103%
20,CCc1ccc(C(=O)COC(=O)c2ccco2)cc1,103%
21,Cc1ccc2oc(C(=O)N3CCN(C)C[C@@H]3C(C)C)c(C)c2c1,102%

row,SMILES,binding response (% of control)
1,COc1cccc(NC(=S)NCc2ccco2)c1,98%
2,COc1cc(-c2nnc(Cn3cc(C(F)(F)F)ccc3=O)o2)cc(OC)c1OC,2% [inhibitor] (active)
3,Cc1ccc(C(=O)N/C(=C/c2ccco2)C(=O)NCCc2c[nH]c3ccccc23)cc1C,73% [inhibitor] (active)
4,O=C(CCN1C(=O)[C@@H]2Cc3ccccc3CN2C1=O)NCCc1ccccc1,99%
5,O=C(O)c1ccc(NC(=O)c2ccc(COc3ccc(Cl)cc3)o2)cc1,103%
6,COC(=O)c1c(C)cc(O)c(C)c1O,102%
7,Cc1no[n+]([O-])c1COc1ccccc1/C=C1\NC(=S)NC1=O,126% (active)
8,COc1ccc2nc(Nc3nc4cc5c(cc4s3)OCCO5)sc2c1,137% (active)
9,COc1ccccc1N1CCN(c2nc(C)cc(=O)[nH]2)CC1,104%
10,COc1ccc(N(CC(=O)N2CCCCCC2)S(=O)(=O)c2ccccc2)cc1,102%
11,COc1ccccc1N1CCN(Cc2ccc(OC)c3ccccc23)CC1,105%
12,CCOC(=O)CC1C(=O)NCCN1c1nc2c(C)cccn2c(=O)c1/C=C1\SC(=S)N(C(C)CC)C1=O (stereo not drawn),93%
13,O=C(CNC(=O)C(c1ccccc1)c1ccccc1)N/N=C\c1ccc2c(c1)OCO2,104%
14,Cc1nc(SCC(=O)NC2CCCC2)[nH]c(=O)c1C,101%
15,Cc1cc(=O)cc(C)n1-c1ccc(Cl)c(Cl)c1,96%
16,NC(=S)N/N=C/c1coc2cc(Cl)ccc2c1=O,92%
17,CCOCCCNC(=O)c1ccc(CS(=O)(=O)c2cccc(C(F)(F)F)c2)o1,101%
18,Cc1cc(C)cc(NC(=O)CN2C(=O)c3ccccc3C2=O)c1,97%
19,COc1cccc(NC(=O)CN(C)C(=O)/C=C/c2cc(OC)ccc2OC)c1,151% (active)
20,Cc1ccc(S(=O)(=O)/N=S(\C)C(C)C)cc1 (stereo not drawn),2% [inhibitor] (active)
21,CC(C)c1cc(C(N)=O)c(NC(=O)c2cccc(COc3ccc(Br)cc3)c2)s1,104%

row,SMILES,binding response (% of control)
1,Cc1ccccc1N1CCN(C2CCCN(C(=O)c3ocnc3C)C2)CC1 (stereo not drawn),106%
2,CCc1ccnc(NC(=O)Nc2ccc(OCc3ccccc3)cc2)c1,104%
3,COc1cc(S(=O)(=O)Nc2ncn[nH]2)ccc1Cl,102%
4,CCCC[C@@H]1CN=C(N)N1CCCC,89%
5,CCn1cc(S(=O)(=O)c2cccc(C)c2)c(=O)c2cc(F)c(N3CCN(C)CC3)cc21,101%
6,COc1ccc(CNc2nc3c(c(=O)[nH]c(=O)n3C)n2Cc2ccccc2)cc1,104%
7,CCO[C@H]1OC(C(=O)N2CCOCC2)=C[C@@H](c2ccc3c(c2)OCO3)[C@@H]1CCCO,81% [inhibitor] (active)
8,Cc1cccc(OCC(=O)Nc2ccc(C(=O)O)cc2NC(=O)COc2cccc(C)c2)c1,105%
9,NC(=O)C1=C[C@@H](c2ccc3c(c2)OCO3)C[C@@H](OCCCCO)O1,102%
10,Cc1ccnc(N2CCCC(C(=O)NC3CC3)C2)n1 (stereo not drawn),100%
11,CCCn1nnnc1NCc1ccc(OC)cc1,111%
12,CC(C)CC(=O)NC(=S)NCc1ccccc1,141% (active)
13,Cc1cc(/C=C2/C(=N)N3C(=NC2=O)SN=C3S(C)(=O)=O)c(C)n1-c1ccccc1,96%
14,COC(=O)c1cc(NC(=O)c2cc(C(C)(C)C)nn2Cc2cccc(C)c2)ccc1N1CCOCC1,134% (active)
15,CCOC(=O)N1CCN(CC(=O)n2c(C)c(C)c3ccccc32)CC1,124% (active)
16,Cc1c(C(C)(C)O)[nH]c2ccc(C#N)cc12,103%
17,Cc1c(C)c(C)c2[nH]c(=S)[nH]c2c1C,101%
18,CCN1CCN(CCCCOc2ccccc2F)CC1,100%
19,Cc1cc(C)c2nc(N(CCN(C)C)C(=O)/C=C/c3cccs3)sc2c1,101%
20,Cc1nc2ccc(S(=O)(=O)NC(C(=O)N3CCCCCC3)C(C)C)cc2s1 (stereo not drawn),105%
21,C=CCN1CN(S(=O)(=O)c2ccc(OC)cc2)c2nc3ccccc3nc21,100%
